According to the supplement of paper PMC8975748:
± gives the standard deviation of the averaged measurements.

Tests used:
[1] = system: Saccharomyces cerevisiae BY4741 SeMeCo community; experiment: mean cell size (pixel area) (pixels); higher = larger cells; conditions: 10 µM; 24 h; SM minimal medium
Outline: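 Mean cell pixel area per well was measured in a four-plasmid fluorescent community of Saccharomyces cerevisiae BY4741, where every plasmid complements one auxotrophy and carries a fluorescent marker. Cells from an overnight preculture at OD600 = 1.0 were diluted to OD600 = 0.3 and dispensed at 70 µl into 384-well plates acoustically predosed with drug to a final 10 µM in SM medium. Incubation lasted 24 h, followed by paraformaldehyde fixation, automated confocal imaging and analysis in Harmony. Reported figures are averaged over 3 replicates. Same SeMeCo high-content imaging drug screen: Selleck FDA-approved drugs at 10 µM, 24 h in SM medium, 384-well plates, 3 replicates.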

[2] = system: Saccharomyces cerevisiae BY4741 SeMeCo community; experiment: z-score of prototroph abundance vs DMSO median; higher = larger share of this subpopulation than in DMSO controls; conditions: 10 µM; 24 h; SM minimal medium; subpopulation (auxotrophy): Prototroph
Outline: (§1)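 Cells of a Saccharomyces cerevisiae BY4741 community, carrying four plasmids that each restored one auxotrophy and encoded a distinct fluorescent protein, were pre-grown overnight to OD600 1.0 and diluted to 0.3. A 70 µl volume was added to 384-well plates acoustically predosed with library drugs (10 µM final) and grown 24 h in minimal SM medium. After paraformaldehyde fixation, automated confocal microscopy was used, with single-auxotroph fluorescent strains for thresholds and autofluorescence correction. The abundance of each subpopulation was scored as a z-score against the vehicle-well median.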

[3] = system: Saccharomyces cerevisiae BY4741 SeMeCo community; experiment: z-score of subpopulation abundance vs DMSO median, subpopulation auxotrophic for L; higher = larger share of this subpopulation than in DMSO controls; conditions: 10 µM; 24 h; SM minimal medium; subpopulation (auxotrophy): L
Outline: as §1

[4] = system: Saccharomyces cerevisiae BY4741 SeMeCo community; experiment: z-score of subpopulation abundance vs DMSO median, subpopulation auxotrophic for U; higher = larger share of this subpopulation than in DMSO controls; conditions: 10 µM; 24 h; SM minimal medium; subpopulation (auxotrophy): U
Outline: as §1

[5] = system: Saccharomyces cerevisiae BY4741 SeMeCo community; experiment: z-score of subpopulation abundance vs DMSO median, subpopulation auxotrophic for H; higher = larger share of this subpopulation than in DMSO controls; conditions: 10 µM; 24 h; SM minimal medium; subpopulation (auxotrophy): H
Outline: as §1

[6] = system: Saccharomyces cerevisiae BY4741 SeMeCo community; experiment: z-score of subpopulation abundance vs DMSO median, subpopulation auxotrophic for LU; higher = larger share of this subpopulation than in DMSO controls; conditions: 10 µM; 24 h; SM minimal medium; subpopulation (auxotrophy): LU
Outline: as §1

[7] = system: Saccharomyces cerevisiae BY4741 SeMeCo community; experiment: z-score of subpopulation abundance vs DMSO median, subpopulation auxotrophic for LM; higher = larger share of this subpopulation than in DMSO controls; conditions: 10 µM; 24 h; SM minimal medium; subpopulation (auxotrophy): LM
Outline: as §1

[8] = system: Saccharomyces cerevisiae BY4741 SeMeCo community; experiment: z-score of subpopulation abundance vs DMSO median, subpopulation auxotrophic for HM; higher = larger share of this subpopulation than in DMSO controls; conditions: 10 µM; 24 h; SM minimal medium; subpopulation (auxotrophy): HM
Outline: as §1

[9] = system: Saccharomyces cerevisiae BY4741 SeMeCo community; experiment: z-score of subpopulation abundance vs DMSO median, subpopulation auxotrophic for HU; higher = larger share of this subpopulation than in DMSO controls; conditions: 10 µM; 24 h; SM minimal medium; subpopulation (auxotrophy): HU
Outline: as §1

[10] = system: Saccharomyces cerevisiae BY4741 SeMeCo community; experiment: z-score of subpopulation abundance vs DMSO median, subpopulation auxotrophic for UM; higher = larger share of this subpopulation than in DMSO controls; conditions: 10 µM; 24 h; SM minimal medium; subpopulation (auxotrophy): UM
Outline: as §1

[11] = system: Saccharomyces cerevisiae BY4741 SeMeCo community; experiment: z-score of subpopulation abundance vs DMSO median, subpopulation auxotrophic for HL; higher = larger share of this subpopulation than in DMSO controls; conditions: 10 µM; 24 h; SM minimal medium; subpopulation (auxotrophy): HL
Outline: as §1

[12] = system: Saccharomyces cerevisiae BY4741 SeMeCo community; experiment: z-score of subpopulation abundance vs DMSO median, subpopulation auxotrophic for HLU; higher = larger share of this subpopulation than in DMSO controls; conditions: 10 µM; 24 h; SM minimal medium; subpopulation (auxotrophy): HLU
Outline: as §1

[13] = system: Saccharomyces cerevisiae BY4741 SeMeCo community; experiment: z-score of subpopulation abundance vs DMSO median, subpopulation auxotrophic for HLM; higher = larger share of this subpopulation than in DMSO controls; conditions: 10 µM; 24 h; SM minimal medium; subpopulation (auxotrophy): HLM
Outline: as §1

[14] = system: Saccharomyces cerevisiae BY4741 SeMeCo community; experiment: z-score of subpopulation abundance vs DMSO median, subpopulation auxotrophic for HLUM; higher = larger share of this subpopulation than in DMSO controls; conditions: 10 µM; 24 h; SM minimal medium; subpopulation (auxotrophy): HLUM
Outline: as §1

[15] = system: Saccharomyces cerevisiae BY4741 SeMeCo community; experiment: z-score of subpopulation abundance vs DMSO median, subpopulation auxotrophic for LUM; higher = larger share of this subpopulation than in DMSO controls; conditions: 10 µM; 24 h; SM minimal medium; subpopulation (auxotrophy): LUM
Outline: as §1

[16] = system: Saccharomyces cerevisiae BY4741 SeMeCo community; experiment: z-score of subpopulation abundance vs DMSO median, subpopulation auxotrophic for HUM; higher = larger share of this subpopulation than in DMSO controls; conditions: 10 µM; 24 h; SM minimal medium; subpopulation (auxotrophy): HUM
Outline: as §1

| SMILES | mean cell size [1] | z-score of prototroph abundance [2] | z-score of subpopulation abundance [3] | z-score of subpopulation abundance [4] | z-score of subpopulation abundance [5] | z-score of subpopulation abundance [6] | z-score of subpopulation abundance [7] | z-score of subpopulation abundance [8] | z-score of subpopulation abundance [9] | z-score of subpopulation abundance [10] | z-score of subpopulation abundance [11] | z-score of subpopulation abundance [12] | z-score of subpopulation abundance [13] | z-score of subpopulation abundance [14] | z-score of subpopulation abundance [15] | z-score of subpopulation abundance [16] |
| --- | --- | --- | --- | --- | --- | --- | --- | --- | --- | --- | --- | --- | --- | --- | --- | --- |
| Cc1onc(-c2ccccc2)c1C(=O)N[C@@H]1C(=O)N2[C@@H]1SC(C)(C)[C@@H]2C(=O)O [Oxacillin sodium monohydrate] | 12.04 ± 0.12 | -0.42 | 0.52 | 0.36 | -0.05 | 0.83 | 0.23 | -0.14 | 0.32 | 0.41 | 0.94 | 0.2 | -0.54 | 0.03 |  |  |
| CC[C@H](C)C(=O)O[C@H]1C[C@H](O)C=C2C=C[C@H](C)[C@H](CC[C@@H](O)C[C@@H](O)CC(=O)O)[C@H]21 [Pravastatin sodium] | 12.3 ± 0.26 | -0.86 | 2.2 | -0.09 |  | 1.81 | 1.93 | 0.12 | 0.26 |  | 0.84 | -0.65 |  | 2.71 | 0.57 |  |
| COC(=O)C1=C(C)NC(C)=C(C(=O)OC(C)(C)CN(C)CCC(c2ccccc2)c2ccccc2)C1c1cccc([N+](=O)[O-])c1 (centres undefined) [Lercanidipine] | 12.1 ± 0.16 | -0.62 | 1.24 | -0.86 |  | 0.17 | 0.9 |  | 0.16 | -0.89 | 2.31 | 0.93 |  | 1.54 | 0.13 | 0.23 |
| CO[C@@H]1[C@@H](O[C@@H]2O[C@H](C)[C@@H](O[C@H]3C[C@@](C)(O)[C@@H](O)[C@H](C)O3)[C@H](N(C)C)[C@H]2O)[C@@H](CC=O)C[C@@H](C)[C@@H](O[C@H]2CC[C@H](N(C)C)[C@@H](C)O2)/C=C/C=C/C[C@@H](C)OC(=O)C[C@H]1OC(C)=O [Acetylspiramycin (ASPM)] | 12.3 ± 0.32 | -0.27 |  | -1.32 | 1 | 0.65 | 1.53 |  | -0.58 | -0.94 | 1.77 | 1.65 | 0.23 | 1.07 | 1.09 | 0.11 |
| CC[C@H]1OC(=O)C[C@@H](O)[C@H](C)[C@@H](O[C@@H]2O[C@H](C)[C@@H](O)[C@H](N(C)C)[C@H]2O)[C@@H](CCN2C[C@H](C)C[C@H](C)C2)C[C@@H](C)C(=O)/C=C/C(C)=C/[C@@H]1CO[C@@H]1O[C@H](C)[C@@H](O)[C@@H](OC)[C@H]1OC [Tilmicosin] | 12.4 ± 0.17 | -1.13 | 0.75 | 0.52 | 0.98 | 1.26 | 0.46 | 0.93 | 1.52 | 0.65 |  | 0.58 |  | 0.67 | 1.68 | 0.75 |
| CCn1cc(C(=O)O)c(=O)c2cnc(N3CCNCC3)nc21 [Pipemidic acid] | 12 ± 0.14 | -0.62 | -0.32 | 0.77 | -1.07 | 0.45 | 0.15 | 0.81 | -0.06 | 0.86 | 0.01 | -0.49 |  | 0.28 | 0.73 |  |
| CC(=O)OCC(COC(C)=O)OC(C)=O [Triacetin] |  | 0.21 | -0.06 | 0.01 | 0.22 | -0.81 | 0.2 | 0.03 | 0.55 |  | -0.02 | -1.12 | -0.57 | -0.48 | 0.32 | 0.7 |
| COc1cc2c(cc1OC)C(=O)C(CC1CCN(Cc3ccccc3)CC1)C2 (centres undefined) [Donepezil] | 12.14 ± 0.068 | -0.18 | 0.86 | -1.17 |  | 0.06 | 0.51 | 0.52 | -0.92 | -0.49 | 0.47 | -0.33 | -0.14 | 0.22 | 0.47 |  |
